# Source: PubChem BioAssay (EPA / NIEHS)
# Calls of active or inactive are those of the source. The calls were made as follows: active = hit-call score of the fitted dose curve at least 0.9, where 1 is the maximum; inconclusive = response in the unintended direction; inactive = score below 0.9.
# Test: Tanguay_ZF_120hpf_ActivityScore_legacy: (Legacy) Oregon State University Tanguay Lab 120 Hour Post-fertilization zebrafish Assay Score for Activity (AID 2283742);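 as to AC50: static exposure from 6 hpf until 120 hpf at 28 °C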
# Protocol: Tanguay_ZF_120hpf_legacy is a whole embryo, multiplexed endpoint assay using zebrafish larvae exposed for 120 hours post fertilization on a 96-well plate.Tanguay_ZF_120hpf_ActivityScore_legacy is one of one assay component(s) measured or calculated from the Tanguay_ZF_120hpf_legacy assay. It is designed to make measurements of developmental malformations and mortality as detected with brightfield microscopy and combines scoring from 18 other assay components measuring more specific morphologies.Data from the assay component Tanguay_ZF_120hpf_ActivityScore_legacy was analyzed into 1 assay endpoints. This assay endpoint, Tanguay_ZF_120hpf_ActivityScore_legacy, was analyzed in the positive analysis fitting direction relative to DMSO as the negative control and baseline of activity. Using a type of morphology reporter, gain-of-signal activity can be used to understand changes in developmentals as they relate to the whole embryo. To generalize the intended target to other relatable targets, this assay endpoint is annotated to the zebrafish development intended target family, where the subfamily is embryonic morphogenesis and mortality.
# Zebrafish husbandry: Tropical 5D wild-type adult zebrafish were housed in at an approximate density of 1000 per 100 gallon tank at the Sinnhuber Aquatic Research Laboratory, Oregon State University, Corvallis, OR. Each tank was kept at standard laboratory conditions of 28C on a 14-h light/10-h dark photoperiod in fish water consisting of reverse osmosis water supplemented with a commercially available salt (Instant Ocean). Spawning funnels were placed into the tanks the night prior, and embryos were collected and staged. To increase bioavailability, the chorion was enzymatically removed using pronase (63.6mg/ml, >/= 3.5U/mg, Sigma-Aldrich: P5147) at 4 hours post fertilization (hpf) using a custom automated dechorionator.Chemical exposures: Six hpf dechorionated embryos were placed 1 embryo per well in a 96-well plate prefilled with 90 ul of EM using automated embryo placement systems (AEPS). Ten microliters of each row of dilution plate 2 was added to 2 exposure plates. The final DMSO concentration used was 0.64% (vol/vol). Thirty-two embryos were also exposed to 5uM trimethyltin chloride (positive control). Plates were sealed to prevent evaporation and foil covered to reduce light exposure and kept in a 28C incubator. Embryos were statically exposed until 120 hpf. At 24 hpf, embryos were assessed for photomotor response using a custom photomotor response analysis tool (PRAT) and for developmental toxicity endpoints (MO24: mortality at 24 hpf, DP: developmental progression, SM: spontaneous movement, and NC: notochord distortion). At 120 hpf, locomotor activity was measured using Viewpoint Zebralab and assessed for 18 endpoints. Zebrafish acquisition and analysis program (ZAAP), a custom program designed to inventory, acquire, and manage zebrafish data, was used to collect developmental endpoints as either present or absent (i.e., binary responses were recorded). If mortality occurred for an embryo (at either 24 or 120 hpf), the non-mortality endpoints were not measured.
Compound,outcome,AC50
COC(=O)NC(=S)Nc1ccccc1NC(=S)NC(=O)OC,inactive,–
N#CN=C1SCCN1Cc1ccc(Cl)nc1,inactive,–
CCC(C)n1c(=O)[nH]c(C)c(Br)c1=O (stereo not given),inactive,–
CCN(CC)c1nc(C)cc(OP(=S)(OC)OC)n1,inactive,–
Cc1ccc(N=CN(C)C=Nc2ccc(C)cc2C)c(C)c1,inactive,–
COP(=S)(OC)Oc1ccc([N+](=O)[O-])c(C)c1,inactive,–
N#Cc1c(Cl)cccc1Cl,inactive,–
Cn1c(-c2ccccc2)cc(-c2ccccc2)[n+]1C,inactive,–
CCOP(=S)(OCC)Oc1nc(Cl)n(C(C)C)n1,inactive,–
CCCC(=NOCC)C1=C(O)CC(CC(C)SCC)CC1=O (stereo not given),inactive,–
Nc1c(Cl)c(F)nc(OCC(=O)O)c1Cl,inactive,–
COc1ccc(-c2ccccc2)cc1NNC(=O)OC(C)C,inactive,–
CCCCC(O)(Cn1cncn1)c1ccc(Cl)cc1Cl (stereo not given),inactive,–
O=C(Nc1ccccc1-c1ccc(Cl)cc1)c1cccnc1Cl,inactive,–
CC(C)NC(=O)N1CC(=O)N(c2cc(Cl)cc(Cl)c2)C1=O,inactive,–
CNC(=O)Oc1cccc2ccccc12,inactive,–
COc1cc(Cl)c(OC)cc1Cl,inactive,–
CC(C)Oc1cccc(NC(=O)c2ccccc2C(F)(F)F)c1,–,34.2 µM (active)
C=C(C)CN(CC)c1c([N+](=O)[O-])cc(C(F)(F)F)cc1[N+](=O)[O-],inactive,–
CCNP(=S)(OC)O/C(C)=C/C(=O)OC(C)C (stereo not given),inactive,–

Compound,outcome,AC50
CC(C)(C)C(=O)C(Oc1ccc(Cl)cc1)n1cncn1 (stereo not given),–,33.6 µM (active)
CCCCC(C#N)(Cn1cncn1)c1ccc(Cl)cc1 (stereo not given),inactive,–
O=c1n(Cl)c(=O)n(Cl)c(=O)n1Cl,inactive,–
O=C1C2CC=CCC2C(=O)N1SC(Cl)(Cl)Cl (stereo not given),–,43.5 µM (active)
CC(C)C1(C)N=C(c2ncccc2C(=O)O)NC1=O (stereo not given),inactive,–
C=CCOC(=O)C(C)(C)OC(=O)c1cc(-n2c(=O)cc(C(F)(F)F)n(C)c2=O)ccc1Cl,inactive,–
CS(=O)(=O)c1cc(C(F)(F)F)ccc1C(=O)c1cnoc1C1CC1,inactive,–
COC(=O)c1c(C(F)F)nc(C(F)(F)F)c(C2=NCCS2)c1CC(C)C,inactive,–
CCOC(=O)C(C)OC(=O)c1cc(Oc2ccc(C(F)(F)F)cc2Cl)ccc1[N+](=O)[O-] (stereo not given),inactive,–
Cc1cnc(C2=NC(C)(C(C)C)C(=O)N2)c(C(=O)O)c1 (stereo not given),inactive,–
CCNC(=O)NC(=O)C(C#N)=NOC,–,32.4 µM (active)
Cc1cc(C)nc(Nc2ccccc2)n1,inactive,–
COCC(=O)N(c1c(C)cccc1C)C(C)C(=O)OC (stereo not given),inactive,–
COP(=S)(OC)SCn1nnc2ccccc2c1=O,inactive,–
COC(=O)N(C(=O)N1CO[C@@]2(C(=O)OC)Cc3cc(Cl)ccc3C2=N1)c1ccc(OC(F)(F)F)cc1,inactive,–
Cc1c(COC(=O)[C@@H]2[C@H](/C=C(\Cl)C(F)(F)F)C2(C)C)cccc1-c1ccccc1,inactive,–
CCOc1nc(F)cc2nc(S(=O)(=O)Nc3c(Cl)cccc3Cl)nn12,inactive,–
N#Cc1c[nH]cc1-c1cccc2c1OC(F)(F)O2,–,26.9 µM (active)
COP(=O)(OC)O/C(C)=C/C(=O)N(C)C,inactive,–
CN=C=S,inactive,–
